Measured values: PubChem BioAssay (NCI)
Compounds without any hit were thinned out: in the full panel of roughly 83,000, 20% have a hit.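 The test compound was applied at a single concentration to cells in 96-well plates for 48 hours, and percent growth was recorded.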 A number with no mark means an inactive call. The source made the active and inactive calls. Rule for the calls: active = growth percent below 10; inactive = the rest.

What follows are compounds tested on HOP-92 NSCLC (assay: NCI-60 one-dose screen, 48 h (100 = growth as untreated, 0 = no growth, -100 = all killed)). Details: 10 µM unless noted.
For `O=c1oc2ccccc2c(Cl)c1Cl`, the growth was 97.4%.
`O=C1NC(=Nc2ccc(Cl)cc2)S/C1=C\c1cn(-c2ccccc2)nc1-c1ccccc1` was tested, and the growth was -0.936% (active).
In the case of `COc1ccccc1NC(=O)N/C(N)=N/c1nc2ccccc2s1`, the growth is reported as 62.1%.
With `Cc1ccc(NS(=O)(=O)c2ccc3c(c2)C2OCCC2C(c2ccc(C(=O)C(C)C)cc2)N3)cc1C` (centres undefined) the growth was 74%.
Work on `N#Cc1c(N)nc2c(C#N)c(NC(=O)c3ccccc3)nn2c1-c1ccccc1` yielded a growth of 82.5%.
For `COc1cccc(Nc2nccc(Nc3ccc4[nH]ncc4c3)n2)c1`, the growth was -11.2% (active).
Work on `C[C@H]1[C@H]2[C@H]3CC[C@@H]4[C@@]5(C)C/C(=C/c6ccco6)C(=O)C(C)(C)[C@@H]5CC[C@@]4(C)[C@]3(C)CC[C@]23CO[C@]1(C)[C@@H](C(=O)/C=C\c1ccco1)C3` yielded a growth of 87.1%.
`O=C(NCCCNc1cc(-c2cn(-c3ccccc3)nc2-c2cccc(O)c2)ccn1)c1ccccc1` gave a growth of 49.8%.
For `COc1ccc(-c2csc(C3=C(O)CN(CCCN4CCCC4=O)C3=N)n2)cc1OC`, the growth was 62.8%.
For `CCCCCc1nc2c(c3c1CCCC3)CCCC2`, the growth was 56.2%.
With `Clc1cccc(Cl)c1/C=C/c1cc(/C=C/c2c(Cl)cccc2Cl)[nH]n1` the growth was 102%.
`COC(=O)c1c2c(c(C)[n+]([O-])c1C)C(=O)C(NCc1ccc(F)c(Cl)c1)=CC2=O` was tested, and the growth was 19%.
`Cc1c(C)c2c(c(C)c1OCC(=O)O)CC[C@@](C)(CCC[C@@H](C)CCC[C@@H](C)CCCC(C)C)O2` was tested, and the growth was -56.6% [50 µM] (active).
`c1c[nH]c(CNC2CCCCC2)c1` was tested, and the growth was 72.9%.
In the case of `NC(=O)c1ccc[n+](Cc2ccc(Cl)cc2Cl)c1`, the growth is reported as 96%.
`Cc1ccc(Cl)c(NS(=O)(=O)c2ccc(-c3cnc(C4CC4)o3)cc2)c1` gave a growth of 73.9%.
In the case of `Cc1ccc(-c2cc3c(cc2O)C2CCCCC2(N2CCOCC2)O3)cc1` (centres undefined), the growth is reported as 85.7%.
`CC1=C([Se]CC(OC(=O)CC[Se]c2ccccc2)C(=O)NCCCCCC(=O)OCc2ccccc2)C(=O)c2ccccc2C1=O` (centres undefined) was tested, and the growth was -5.98% (active).
Compound `COc1cc(-c2nn(-c3ccccc3)cc2-c2ccnc(NCCNS(=O)(=O)c3ccc(Cl)cc3)n2)ccc1Cl` has a growth of 48.8%.
For `CC1=C(SCCC(=O)OC(C[Se]C2=C(C)C(=O)c3ccccc3C2=O)C(=O)NCCCCCC(=O)OCc2ccccc2)C(=O)c2ccccc2C1=O` (centres undefined), the growth was 58.4%.
With `OC(c1cccc(-n2ccc(C(F)(F)F)n2)c1)c1cnccc1NC1CCCCCC1` (centres undefined) the growth was -5.13% (active).
For `O=C(Nc1cccc(Oc2nnc(Cl)c3ccccc23)c1)Nc1ccc(Cl)c(C(F)(F)F)c1`, the growth was -38.4% (active).
Work on `Cc1cc(NCCCCNc2ccnc3cc(Cl)ccc23)nc(Nc2ccc(C(=O)N3CCCC3)cc2)n1` yielded a growth of 72.6%.
For `N=C1C(c2nc(-c3ccc(Br)cc3)cs2)=C(O)CN1Cc1cccnc1`, the growth was -47.3% (active).
With `O=C(Nc1cccc(Cl)c1)c1cc(N=Nc2ccc([N+](=O)[O-])cc2Cl)ccc1O` the growth was 28.3%.
Compound `Cc1cccc(Cc2cnc(NC(=O)/C=C/c3ccco3)s2)c1` has a growth of 78%.
With `CNC(=O)NCC1OC(n2cnc3c(NC(=O)Nc4ccccc4)ncnc32)C(O[Si](C)(C)C(C)(C)C)C1CC(=O)N(C)OC` (centres undefined) the growth was -34.3% (active).
With `CCN1C(=O)N(CC)C2Nn3c(s/c(=C\c4ccc(Cl)cc4Cl)c3=O)=NC21` (centres undefined) the growth was 68.3%.
Compound `CCN(CC)CCCCCCNc1cc(OC)c(Cl)c2cccnc12` has a growth of 58.8%.
With `c1csc(-c2c3ccc(=[N+]4CCCCC4)cc-3oc3cc(N4CCCCC4)ccc23)c1` the growth was -64.7% (active).
In the case of `COc1ccc(NC(=O)c2nc(-c3cc(OC)c(OC)c(OC)c3)n(-c3cccc4ccccc34)n2)cc1OC`, the growth is reported as 46.4%.
For `O=C(Cc1ccc(F)c(F)c1)Nc1cc(C2(C(F)(F)F)CC2)nn1Cc1ccccc1`, the growth was -17.7% (active).
`N=c1sc(Cc2ccc(Cl)cc2)cn1CC(=O)c1ccc(F)cc1` gave a growth of 109%.
For `COc1ccc(S(=O)(=O)NCCNc2nccc(-c3c(-c4cccc(F)c4)nc4sccn34)n2)cc1`, the growth was 71.8%.
In the case of `COc1ccc2c(c1)O/C(=C\c1cccc(OCC(=O)Nc3nc4ccccc4s3)c1)C2=O`, the growth is reported as -24.5% (active).
`Cc1c(C(=O)OC(=NC2CCCCC2)NC2CCCCC2)sc2c1c(=O)nc1c(C#N)n[nH]n12` was tested, and the growth was -16.8% (active).
`COc1ccc(-c2nc(SC(C)C)nc(NNC(N)=S)c2C#N)cc1` was tested, and the growth was 41.2%.

The compounds below were run on NCI-H522 lung in the same assay as above. Details: 10 µM unless noted.
For `O=c1oc2ccccc2c(Cl)c1Cl`, the growth was 22.9%.
With `O=C1NC(=Nc2ccc(Cl)cc2)S/C1=C\c1cn(-c2ccccc2)nc1-c1ccccc1` the growth was 75.4%.
With `COc1ccccc1NC(=O)N/C(N)=N/c1nc2ccccc2s1` the growth was 4.23% (active).
`Cc1ccc(NS(=O)(=O)c2ccc3c(c2)C2OCCC2C(c2ccc(C(=O)C(C)C)cc2)N3)cc1C` (centres undefined) showed a growth of 39.2%.
Compound `N#Cc1c(N)nc2c(C#N)c(NC(=O)c3ccccc3)nn2c1-c1ccccc1` has a growth of 86.5%.
In the case of `COc1cccc(Nc2nccc(Nc3ccc4[nH]ncc4c3)n2)c1`, the growth is reported as -68.4% (active).
With `C[C@H]1[C@H]2[C@H]3CC[C@@H]4[C@@]5(C)C/C(=C/c6ccco6)C(=O)C(C)(C)[C@@H]5CC[C@@]4(C)[C@]3(C)CC[C@]23CO[C@]1(C)[C@@H](C(=O)/C=C\c1ccco1)C3` the growth was 85.7%.
For `O=C(NCCCNc1cc(-c2cn(-c3ccccc3)nc2-c2cccc(O)c2)ccn1)c1ccccc1`, the growth was 7.01% (active).
For `COc1ccc(-c2csc(C3=C(O)CN(CCCN4CCCC4=O)C3=N)n2)cc1OC`, the growth was 119%.
For `CCCCCc1nc2c(c3c1CCCC3)CCCC2`, the growth was 44.6%.
`Clc1cccc(Cl)c1/C=C/c1cc(/C=C/c2c(Cl)cccc2Cl)[nH]n1` was tested, and the growth was -9.35% (active).
For `COC(=O)c1c2c(c(C)[n+]([O-])c1C)C(=O)C(NCc1ccc(F)c(Cl)c1)=CC2=O`, the growth was -26.6% (active).
With `Cc1c(C)c2c(c(C)c1OCC(=O)O)CC[C@@](C)(CCC[C@@H](C)CCC[C@@H](C)CCCC(C)C)O2` the growth was -4.29% [50 µM] (active).
`c1c[nH]c(CNC2CCCCC2)c1` gave a growth of 109%.
Compound `NC(=O)c1ccc[n+](Cc2ccc(Cl)cc2Cl)c1` has a growth of 79.4%.
In the case of `Cc1ccc(Cl)c(NS(=O)(=O)c2ccc(-c3cnc(C4CC4)o3)cc2)c1`, the growth is reported as 3.84% (active).
For `Cc1ccc(-c2cc3c(cc2O)C2CCCCC2(N2CCOCC2)O3)cc1` (centres undefined), the growth was 82.7%.
Work on `CC1=C([Se]CC(OC(=O)CC[Se]c2ccccc2)C(=O)NCCCCCC(=O)OCc2ccccc2)C(=O)c2ccccc2C1=O` (centres undefined) yielded a growth of 52.7%.
`COc1cc(-c2nn(-c3ccccc3)cc2-c2ccnc(NCCNS(=O)(=O)c3ccc(Cl)cc3)n2)ccc1Cl` gave a growth of 42.2%.
`CC1=C(SCCC(=O)OC(C[Se]C2=C(C)C(=O)c3ccccc3C2=O)C(=O)NCCCCCC(=O)OCc2ccccc2)C(=O)c2ccccc2C1=O` (centres undefined) was tested, and the growth was 20.7%.
`OC(c1cccc(-n2ccc(C(F)(F)F)n2)c1)c1cnccc1NC1CCCCCC1` (centres undefined) showed a growth of 43.9%.
With `O=C(Nc1cccc(Oc2nnc(Cl)c3ccccc23)c1)Nc1ccc(Cl)c(C(F)(F)F)c1` the growth was -67.5% (active).
For `Cc1cc(NCCCCNc2ccnc3cc(Cl)ccc23)nc(Nc2ccc(C(=O)N3CCCC3)cc2)n1`, the growth was 26.5%.
`N=C1C(c2nc(-c3ccc(Br)cc3)cs2)=C(O)CN1Cc1cccnc1` was tested, and the growth was 68.4%.
With `O=C(Nc1cccc(Cl)c1)c1cc(N=Nc2ccc([N+](=O)[O-])cc2Cl)ccc1O` the growth was -16.5% (active).
With `Cc1cccc(Cc2cnc(NC(=O)/C=C/c3ccco3)s2)c1` the growth was -12% (active).
For `CNC(=O)NCC1OC(n2cnc3c(NC(=O)Nc4ccccc4)ncnc32)C(O[Si](C)(C)C(C)(C)C)C1CC(=O)N(C)OC` (centres undefined), the growth was 65.9%.
In the case of `CCN1C(=O)N(CC)C2Nn3c(s/c(=C\c4ccc(Cl)cc4Cl)c3=O)=NC21` (centres undefined), the growth is reported as 12.3%.
`CCN(CC)CCCCCCNc1cc(OC)c(Cl)c2cccnc12` gave a growth of 81.1%.
In the case of `c1csc(-c2c3ccc(=[N+]4CCCCC4)cc-3oc3cc(N4CCCCC4)ccc23)c1`, the growth is reported as -70% (active).
With `COc1ccc(NC(=O)c2nc(-c3cc(OC)c(OC)c(OC)c3)n(-c3cccc4ccccc34)n2)cc1OC` the growth was 21.8%.
In the case of `O=C(Cc1ccc(F)c(F)c1)Nc1cc(C2(C(F)(F)F)CC2)nn1Cc1ccccc1`, the growth is reported as -24.6% (active).
Work on `N=c1sc(Cc2ccc(Cl)cc2)cn1CC(=O)c1ccc(F)cc1` yielded a growth of 63.5%.
`COc1ccc(S(=O)(=O)NCCNc2nccc(-c3c(-c4cccc(F)c4)nc4sccn34)n2)cc1` was tested, and the growth was 48.1%.
For `COc1ccc2c(c1)O/C(=C\c1cccc(OCC(=O)Nc3nc4ccccc4s3)c1)C2=O`, the growth was -60.1% (active).
With `Cc1c(C(=O)OC(=NC2CCCCC2)NC2CCCCC2)sc2c1c(=O)nc1c(C#N)n[nH]n12` the growth was 89.2%.
Compound `COc1ccc(-c2nc(SC(C)C)nc(NNC(N)=S)c2C#N)cc1` has a growth of 12.8%.
